# Tau fibril ThT – blocks human tau fibril formation measured by thioflavin T; P10636; recombinant tau K18 P301L, heparin-induced fibrillization, ThT fluorescence; Potency, µM (titrated, usually from 57.4 µM), without a hit: at the top dose activity, negative = inhibition, usual class: inhibitors; 270,000 compounds, 2.1% hits; AID 1460; further: nearly all actives have a fitted effect of over 55% in size
#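 Aggregation was driven by heparin (20 uM final) acting on recombinant tau […] bearing P301L in 100 mM sodium acetate pH 7; fibrils were detected with Thioflavin T.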
# Tau fluor counter – counter-screen for tau fibril formation inhibitors. tau K18 P301L (four-repeat tau fragment) Alexa594 fluorescence, heparin fibrillization. Potency, µM (series often up to 57.7 µM), for inactives: at the top dose activity change, negative = decrease. 280,000 compounds, 0.93% hits; further: nearly all actives have a fitted effect of over 55% in size
#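 Human K18 P301L tau (15 uM unlabeled plus 0.24 uM Alexa 594-labeled, final) in 100 mM sodium acetate pH 7 was mixed with compound and 20 uM heparin and incubated 6 hr at 37 C.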
# Sfp PPTase inh – blocks B. subtilis Sfp PPTase activity | Q9F4F7 | Biochemical Sfp PPTase activity, qHTS | Potency, µM, for the others: largest response in the series, negative = inhibition, usual class: inhibitors | 310,000 compounds, 3.5% hits | AID 1490;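 further: the enzyme is Sfp with the accession as filed and its product quenches rhodamine fluorescence; 0% = enzyme reaction without inhibitor and -100% = no enzyme wells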
#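 With Hepes-Na pH 7.6 buffer containing 10 mM MgCl2, Sfp (15 nM) modified BHQ-2-YbbR (12.5 uM) using rhodamine-CoA (5 uM). Two reads 30 minutes apart at 525/598 nm yielded each well's rate.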
# VDR inhibitor – blocks the human vitamin D receptor | AID 504847 | P11473 | VDR-SRC2-3 peptide fluorescence polarization, 2 h | 400,000 compounds, 0.93% hits | Potency, µM, for inactives: max response, negative = inhibition, hits mostly inhibitors
# Target sequence (P11473 whole entry, looked up): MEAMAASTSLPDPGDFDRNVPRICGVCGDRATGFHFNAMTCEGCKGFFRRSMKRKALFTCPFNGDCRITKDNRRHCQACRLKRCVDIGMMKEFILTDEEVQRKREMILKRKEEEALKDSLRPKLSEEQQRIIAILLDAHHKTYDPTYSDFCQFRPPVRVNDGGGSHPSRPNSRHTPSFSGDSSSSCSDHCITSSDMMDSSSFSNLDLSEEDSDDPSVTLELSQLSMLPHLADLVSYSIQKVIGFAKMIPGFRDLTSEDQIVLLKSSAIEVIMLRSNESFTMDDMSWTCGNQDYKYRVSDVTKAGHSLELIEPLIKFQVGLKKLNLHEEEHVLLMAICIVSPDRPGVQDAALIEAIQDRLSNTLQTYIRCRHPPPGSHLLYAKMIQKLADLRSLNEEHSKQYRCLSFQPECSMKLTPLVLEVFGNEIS
#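 Signal is fluorescence polarization, reporting how far test compounds block the interaction of VDR with the SRC2-3 coregulator peptide after a 2 h room-temperature incubation.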
# PLK1 PBD block – blocks phosphopeptide binding to human PLK1 polo-box domain. Plk1 PBD binding of FITC phosphopeptide, fluorescence polarization. Potency, µM, inactives show max response, negative = inhibition, actives largely listed as inhibitors. 360,000 compounds, 2.8% hits. AID 720504; further: series mostly up to about 57 µM; nearly all actives have a fitted effect of over 65% in size
# Tau FP inhib – blocks human tau fibril formation measured by polarization. P10636. K18 P301L tau heparin fibrillization, Alexa594 FP, 6 h. Potency, µM (series often up to 57.7 µM), inactives show at the highest dose activity, negative = inhibition, actives largely listed as inhibitors. 280,000 compounds, 0.39% hits; further: nearly all actives have a fitted effect of over 55% in size
#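 Compound effects on tau fibrillization are measured by Alexa 594 fluorescence polarization (ex 555, em 632 nm). K18 P301L tau is used at 15 uM with 0.24 uM labeled tracer, and 20 uM heparin induces aggregation over 6 hr at 37 C.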
# Starred values were filed as active, the others as inactive; ? = inconclusive; · = not tested or not shown; [ ] = dose if it differs, or a comment. Most compounds without a hit are left out; they make up all but 6% or so of the library. The call rests on the fitted dose curve; in most records, active means well fitted curve in the direction sought with a large enough effect; inconclusive means small, poorly fitted or top-dose-only effect, or another doubt; inactive means no such curve, though single readings can be large; an effect the other way counts as inactive or inconclusive. Unless noted, on the % scale 0 is the no-effect control and ±100 the full control effect; potency means the concentration at half of the fitted maximal effect.
SMILES,Tau fibril ThT,Tau fluor counter,Sfp PPTase inh,VDR inhibitor,PLK1 PBD block,Tau FP inhib
COc1ccc(-c2ccc(SCC(=O)N3CCN(c4ccccc4)CC3)nn2)cc1,-5%,4%,19%,-11%,-12%,-2%
COc1cccc(-c2nc(NCc3cccs3)c3ccccc3n2)c1,·,·,15%,50µM*,·,·
Cc1ccc(-c2nc(S(=O)(=O)c3ccc(C)cc3)c(N(C)C)o2)cc1,·,·,?,?,-6%,·
Cc1ccc([C@H]2Nc3ccc(S(=O)(=O)Nc4cccc(Cl)c4C)cc3[C@H]3C=CC[C@H]32)cc1,13µM*,?,·,-6%,·,-8%
Cc1cccc(OCC(=O)Nc2ccc(-c3nc4cc(C)ccc4o3)c(O)c2)c1,·,·,·,-4%,·,·
COc1cccc(N=Nc2ccc3ccccc3c2O)c1,·,·,0%,-19%,-3%,·
CCOc1ccc(C(=O)c2ccc(O)c(O)c2O)cc1,22µM*,?,50µM*,?,·,?
COC(=O)c1c(C)c2c(C)cc3ccccn3c-2c1C(=O)OC,13µM*,?,-6%,3%,-11%,17%
C=CC(=O)Nc1cccc(Nc2nc(N[C@H]3CC[C@H](N(C)C)CC3)nc3c2ncn3C(C)C)c1,·,·,·,6%,-6%,·
COc1ccc(-c2cc(C(F)(F)F)n3nc(C(=O)Nc4cc(C)on4)cc3n2)cc1OC,?,-2%,8%,13%,-4%,3%
O=c1c(S(=O)(=O)c2ccccc2)cn(Cc2ccc(F)cc2)c2cc(N3CCCCC3)c(F)cc12,3%,-1%,·,12%,·,-7%
Cn1c(-c2ccccc2)c(CCO)c2ccccc21,11%,5%,-22%,14%,27µM*,1%
CC(C)(C)c1ccc(O)c(N=Cc2cc(Br)ccc2O)c1,?,?,50µM*,-5%,3%,-5%
O=c1c2oc3nc4c(cc3c2ncn1CCCc1ccccc1)CCCC4,?,-20%,-11%,2%,11%,-5%
COc1ccc(NC(=O)C2CCCN2S(=O)(=O)c2ccc3c(c2)CCCC(=O)N3)cc1Cl (centres undefined),2%,-9%,·,3%,·,2%
COC(=O)[C@@]1(Cc2ccc(OC)cc2)[C@H]2c3cc(C(=O)N(C)C)n(Cc4ccc(OC)c(OC)c4)c3C[C@H]2CN1C(=O)c1ccccc1,?,-4%,-19%,·,·,2%
COCC(=O)n1nc(NCc2ccc(OC)cc2)nc1NCc1ccc(OC)cc1,-12%,-13%,8%,-28%,12µM*,9%
CCCCC(=O)N(C)c1c(C)nc2ccc(C(=O)Nc3cccc(NS(C)(=O)=O)c3)cn12,·,·,·,·,-2%,·
O=C(Nc1nc2c(s1)CCCC2)c1ccc2ncsc2c1,4%,0%,25µM*,-9%,-13%,9%
Cn1c(=O)c2[nH]c(SCCN3CCOCC3)nc2n(C)c1=S,·,·,·,28µM*,27µM*,·
CCOc1ccc(NC(=O)C2CCN(c3nnc(C)c4c(C)n(-c5ccccc5)nc34)CC2)cc1,4%,2%,·,11%,·,6%
COc1cc(NC(=O)COc2ccccc2[N+](=O)[O-])ccc1NC(=O)c1cccs1,-4%,-7%,16µM*,3%,0%,-4%
Cc1nc(SCC(=O)NCCc2ccccc2)n[nH]1,-1%,9%,6%,-5%,3.8µM*,6%
Cc1cc(=O)[nH]c(N/N=C/c2cccs2)n1,6%,9%,-11%,11%,-13%,6%
COc1ccc(Nc2nc3ccccc3nc2NS(=O)(=O)c2cccs2)cc1,14µM*,?,20%,-11%,?,15%
CC1=C(C#N)C(c2ccc(O)cc2)C2=C(CCCC2=O)N1 (centres undefined),7%,7%,13%,16%,-17%,1%
COc1cc(/C=C\c2ccc(OC)cc2OC)cc(OC)c1,?,?,50µM*,5%,·,2%
Cn1cccc1Cc1nnc(SCC(=O)Nc2cccc(Cl)c2)n1-c1ccc(F)cc1,-10%,?,-7%,-24%,27µM*,-1%
Cc1ccc(Cl)cc1N1CCN(C(=O)Cc2ccc(-n3c(=O)[nH]c4ccsc4c3=O)cc2)CC1,-9%,-20%,-12%,4%,-4%,0%

# Compound activity deposited in PubChem BioAssay by National Center for Advancing Translational Sciences (NCATS).
